# This is a sample that favours compounds with a hit; in the whole collection about 5.2% have one here.
# A3A deaminase = blocks human APOBEC3A ssDNA deamination; P31941; recombinant A3A, FAM/TAMRA ssDNA deamination fluorescence; inhibition, % at 20 µM; 330,000 compounds, 0.41% hits;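 active = at least 40% inhibition at 20 µM here, with at most 30% in a related deaminase screen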;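 also: plate controls were A3A with DMSO for no effect and wells lacking A3A enzyme for full effect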
# Yeast superoxide = lowers age-related superoxide in aged yeast cells | S. cerevisiae aged cells, superoxide DHE fluorescence; active compounds read low | superoxide response (% of plate mean), % at 10 µM | 330,000 compounds, 0.18% hits | AID 2690;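 active = superoxide response under a set limit, about three screen SD below normal, cut at about 65% in these data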;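 also: yeast aged for seven days with compound at 30 °C before DHE staining; 100% = average MFI of all compound-treated wells on the plate with controls excluded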
# ALR H2O2 inh = human ALR oxidase inhibition via reduced H2O2. purified ALR, DTT oxidation, H2O2 HRP-luminol luminescence. 290,000 compounds, 3.8% hits. inhibition, % (concentration not given with the values). P55789. AID 485317;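 active = mean replicate inhibition above about 79%, with every replicate also reaching it, limit read from the data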
# PfM18AAP inh = PfM18AAP enzyme inhibition; recombinant PfM18AAP, H-Glu-NHMec fluorogenic cleavage; inhibition, % at 7.35 µM; 290,000 compounds, 1.2% hits; AID 1822;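 active = inhibition above the campaign mean inhibition over all tested compounds plus 3 SD, cut at about 28% in these data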;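 also: 0% = plate median of test compound wells and 100% = 2 mM ZnCl2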
# A3G deaminase = APOBEC3G (human) deaminase inhibition; Q9HC16; recombinant A3G, ssDNA deamination FAM/TAMRA fluorescence; inhibition, % at 20 µM; 330,000 compounds, 0.28% hits;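 active = inhibition of at least 40% at 20 µM, with no more than 30% in the related APOBEC3A deaminase screen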;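 also: plate controls were DMSO wells with A3G for no effect and wells lacking A3G enzyme for full effect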
# CendR NRP1 mod = NRP-1/CendR interaction modulation; O14786; FAM-RPARPAR peptide binding to NRP-1, fluorescence polarization; inhibition, % at 25 µM; 360,000 compounds, 0.85% hits; AID 602438;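 active = inhibition or corrected inhibition above about 18%, plus a signal ratio from 0.5 to 1.5, limit read from the data, passing the limit was not always enough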
# The depositor's hits bear a star; nt = not tested or not shown.
SMILES,A3A deaminase,Yeast superoxide,ALR H2O2 inh,PfM18AAP inh,A3G deaminase,CendR NRP1 mod
CCOc1ccccc1N1CSC2=C(C#N)C(c3c(OC)ccc4ccccc34)CC(=O)N2C1 (stereo not drawn),-2,115,-6,37*,25,-24
C=CCn1c(SCC(=O)OC)nc2sc3c(c2c1=O)CCN(C)C3,3,106,99*,-6,1,nt
N=C1/C(=C\c2ccc(Br)o2)C(=O)N=C2SC(CC(=O)N3CCCCC3)=NN12,33,121,97*,5,13,-64
O=C(O)COc1ccccc1/C=N/NC(=O)CSc1nnc(SCc2cccc3ccccc23)s1,3,102,97*,3,-5,-40
COc1ccccc1NCCC(=O)OCC(=O)NC1CC1,-1,97,99*,6,-3,16
CN1CC(=O)N(CC(=O)Nc2ccc(SC(F)F)cc2)C1=O,6,106,98*,-1,-12,-6
COc1ccc(CC(=O)Nc2sc3c(c2C(N)=O)CCCC3)cc1,-1,99,-4,0,-4,-15
COc1cccc(/C=C2\SC(N3CCCC(C)C3)=NC2=O)c1OC (stereo not drawn),-4,97,97*,10,-10,-1
COCCNc1nc(NCCCN(C)C)c2sccc2n1,nt,nt,nt,nt,nt,20
CCOc1ccc(S(=O)(=O)Nc2ccc(S(=O)(=O)N3CCCC3)cc2)cc1,-2,95,nt,-11,-3,8
O=C(O)c1cccc(Nc2nc3ccccc3nc2NS(=O)(=O)c2ccccc2)c1,-3,119,11,nt,-6,-20
COC(=O)c1cccc(NC(=O)CSc2nc(=O)cc(N)n2-c2ccccc2)c1,4,101,98*,5,-4,1
CC(C)NC(=O)c1sc2c(c1C(=O)Nc1cccnc1)CCCC2,3,100,23,2,2,-8
COc1cccc(/C=N/Nc2nc(C)cc(=O)[nH]2)c1OC,0,106,9,2,-2,4
COC1=CC(=Cc2c(N)n3nc(CC(=O)N4CCOCC4)sc3nc2=O)C=C(OC)C1=O,1,97,51,10,7,-109
Cc1ccc2[nH]c(C)c(CCNC(=O)c3c(N)no[n+]3[O-])c2c1,-1,104,99*,3,-5,-11
CCOc1cc(/C=C(\C#N)c2nc3ccccc3[nH]2)ccc1OC(C)C(=O)O (stereo not drawn),-1,102,98*,5,-8,-10
CCCCCCN1C=CC=C/C1=C/C=C(C#N)C#N,-3,105,87*,7,-4,-131
CN(C)c1ccc(CN(C(=O)c2cccs2)C2CCS(=O)(=O)C2)cc1 (stereo not drawn),-5,121,93*,11,1,5
CCN(Cc1ccncc1)Cc1ccc(OC)c(OC)c1,-6,101,-1,-13,-9,11
Cc1ccc(Cn2c(SCC(C)C)nc3c2c(=O)n(C)c(=O)n3C)cc1,-2,101,6,-3,-7,-1
CCCCCC(=O)Nc1cc(S(=O)(=O)O)cc2cc(S(=O)(=O)O)cc(O)c12,nt,nt,nt,nt,nt,-44
Cc1ccc(NC(=S)Nc2ccc(Br)cc2)cc1,2,104,27,2,-3,23
O=C(c1ccccc1F)N1CCN=C1SCc1cccnc1,-5,111,100*,-1,-4,3
CN1C(=O)C(N=Nc2ccccc2C(=O)O)N(C)C1=S (stereo not drawn),-1,127,98*,18,-6,-105
SMILES,A3A deaminase,Yeast superoxide,ALR H2O2 inh,PfM18AAP inh,A3G deaminase,CendR NRP1 mod
Nc1cc(=O)nc(SCC(=O)Nc2cccc3ccccc23)n1CCc1ccccc1,-1,101,98*,-2,2,14
CC(=NN(Cc1ccccc1)c1ccccc1)c1ccccc1,nt,nt,nt,nt,nt,22*
O=C1OC(c2ccccc2)/C(=C(/O)c2ccc(Cl)cc2)C1=O (stereo not drawn),0,86,98*,12,0,-5
Cc1cccc(NC(=S)N/N=C/c2ccc(Cl)c([N+](=O)[O-])c2)c1,-1,105,-2,2,-5,27*
CCNC(=S)NC1CC2CCCC(C1)N2Cc1ccco1 (stereo not drawn),0,101,3,0,-8,-12
CCOC(=O)c1cn(CC(=O)Nc2cccc(F)c2)nn1,-1,98,-7,-5,-3,6
CC(Sc1nnc(-c2cccnc2)o1)C(=O)NC1CCCC1 (stereo not drawn),1,99,0,nt,-3,22*
COCc1cc(C)nc(OCC(=O)N/N=C/c2ccc(OC)c(OC)c2)c1C#N,-2,97,1,-12,-5,2
Cc1cc(=O)[nH]c(SCC(=O)Nc2ccc(F)cc2)c1C#N,-2,91,91*,4,-2,-6
Nc1ccccc1C(O)(Cc1ccccc1)c1ccccc1 (stereo not drawn),3,101,99*,-2,7,-9
Oc1cc2c(cc1O)C(c1ccccc1)CNCC2 (stereo not drawn),-6,105,98*,nt,-4,-3
Cc1ccc(NC(=O)CS(=O)CC(=O)Nc2ccccc2-c2ccc(C)o2)cc1 (stereo not drawn),-1,109,99*,4,-5,-6
COc1ccc(C)cc1S(=O)(=O)N(C)CC(=O)NC1CCCC1,-2,107,-1,-3,-7,-8
O=c1c2ccccc2[nH]c2ccc(O)cc12,21,97,87*,-22,20,13
O=C(O)c1c(C(=O)O)c(-c2ccc(Br)cc2)n2c1CSC2,-3,111,98*,10,-8,1
Cc1ccc(C(=O)N/N=C/c2ccc(-c3ccccc3[N+](=O)[O-])o2)cn1,2,97,63,10,-2,3
Cc1ccnc(SCc2cn3c(C)cccc3n2)n1,-4,109,-13,7,-7,20*
COc1cc2ccc(CC(=O)O)cc2cc1OC,nt,nt,nt,nt,nt,-16
COc1ccc([C@H]2CC(=O)C=C(c3cccc(OC)c3)C2)cc1,-4,93,4,nt,-10,12
CNC(=O)COC(=O)/C=C/c1ccc(F)cc1,-3,97,-4,5,-7,5
CCOC(=O)c1nc2c(=O)n(C)c(=O)n(C)c2n(C)c1=O,-3,103,-14,nt,0,0
COc1ccc(NC(=O)CN(c2cccc(F)c2)S(C)(=O)=O)cc1OC,-1,99,-5,1,-6,1
CC(CN1CCN(c2ccccc2)CC1)c1ccccc1 (stereo not drawn),-3,124,98*,1,-6,-6
CCCOC(=O)c1ccc(Oc2c(-c3ccc(OCC)cc3O)n[nH]c2C)cc1,-4,91,1,0,-9,7
N#Cc1nc(-c2ccc(F)cc2)oc1NCCN1CCOCC1,-2,98,65,5,-5,-3

# Screens: PubChem BioAssay, several laboratories
